This is a sample that favours compounds with a hit; in the whole collection about 15% have one here.
HCV inhibitor: qHTS Assay for Inhibitors of Hepatitis C Virus (HCV); Huh7.5.1 HCVcc-Cre infection, luciferase reporter, 44 h; Potency, µM (highest dose often 41.8 µM), for inactives: at the top dose activity change, negative = inhibition, most hits filed as inhibitors; 340,000 compounds, 3.4% hits; AID 651820, 2012; note: potency is the fitted concentration of half-maximal effect; % is set by controls: 0 for no effect and ±100 for the full control effect
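HCVcc-Cre virus at an moi near 0.5 was added right after compound to cells cultured 4 h from seeding (1,000 cells/well). Luciferase activity was determined 44 h later, 15 min after substrate addition at RT.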
HCMV antiviral: qHTS Assay for inhibitors of the human cytomegalovirus (HCMV). 410,000 compounds, 4.5% hits. activity change, negative = inhibition, % at 57.5 µM. HFF cells, HCMV-luciferase reporter, 72 h; active compounds read low. AID 1259415, 2018; in the data active = activity change below about -60%; inconclusive = no clear call, values can overlap the other calls; inactive = above about -39%; note: % is set by controls: 0 for no effect and ±100 for the full control effect
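HFF cells seeded 16 h at 37C, treated with compounds, infected with luciferase-reporter HCMV at MOI 1 PFU/cell; luciferase read at 72 h post infection, normalized to buffer-only and Salinomycin controls.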
Pf growth 96h: Primary qHTS for delayed death inhibitors of the malarial parasite plastid, 96 hour incubation. P. falciparum luciferase reporter growth, 96 h. Potency, µM (highest dose often 28.7 µM), without a hit: at the highest dose activity change, negative = inhibition, most hits filed as inhibitors. 320,000 compounds, 6.9% hits. AID 504834, 2011; note: potency is the fitted concentration of half-maximal effect; % is set by controls: 0 for no effect and ±100 for the full control effect
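Two-generation exposure (96 h) targets delayed-death phenotype. Reporter parasites carrying integrated firefly luciferase, in red cells at 2% hematocrit and 0.05% parasitemia final, kept at 37 C, 5% CO2; luminescence loss indicates inhibition.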
Sm TGR inh: qHTS Assay for the Inhibitors of Schistosoma Mansoni Peroxiredoxins. Schistosoma mansoni thioredoxin glutathione reductase (TGR), Q962Y6. purified TGR, DTNB reduction, TNB absorbance 405 nm. Potency, µM (top dose mostly 114 µM), inactives show at the highest dose activity change, negative = inhibition, hits mostly inhibitors. 360,000 compounds, 3% hits. AID 485364, 2010; note: potency is the fitted concentration of half-maximal effect; % is set by controls: 0 for no effect and ±100 for the full control effect; nearly all actives have a fitted effect of over 60% in size
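Kinetic colorimetric format: TGR-catalysed, NADPH-driven DTNB reduction monitored via TNB absorbance. Enzyme dispensed at 20 nM; compound exposure 15 min at room temperature before reaction start.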
Pf growth 48h: Primary qHTS for delayed death inhibitors of the malarial parasite plastid, 48 hour incubation | P. falciparum luciferase growth in erythrocytes, 48 h | Potency, µM (titrated, usually from 28.7 µM), without a hit: at the top dose activity change, negative = inhibition, most hits filed as inhibitors | 310,000 compounds, 5.9% hits | AID 504832, 2011; note: potency is the fitted concentration of half-maximal effect; % is set by controls: 0 for no effect and ±100 for the full control effect
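Here the parasites carry a stable luciferase gene and grow inside erythrocytes in Albumax-based RPMI medium with compound for one erythrocytic cycle. Activity is scored as loss of luminescent signal.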
SARS PLP yeast: qHTS of Yeast-based Assay for SARS-CoV PLP; Potency, µM (titrated, usually from 32.9 µM), for the others: top-dose activity, positive = growth rescue, actives largely listed as activators; 330,000 compounds, 0.19% hits; S. cerevisiae expressing SARS-CoV PLpro, growth rescue; calls by dose curve; note: potency is the fitted concentration of half-maximal effect; 0% is about no effect; nearly all actives have a fitted effect of over 55% in size
Active calls of the source: *; ? = inconclusive; . = no result shown; ! = not confirmed by another sample; [ ] = remark or other dose. Unless noted, calls come from the whole dose curve; as a rule, active = well fitted curve in the direction sought with a large enough effect; inconclusive = small, poorly fitted or top-dose-only effect, or another doubt; inactive = no such curve, though single readings can be large; an effect the other way counts as inactive or inconclusive.

SMILES | HCV inhibitor | HCMV antiviral | Pf growth 96h | Sm TGR inh | Pf growth 48h | SARS PLP yeast
Cc1ccccc1CN1CCN(c2ncc(C(=O)NCCN(C)C)s2)C1=O | . | -18.2 | . | . | . | .
Cc1ncc([N+](=O)[O-])n1CC(C)O (centres undefined) | 2.82µM* | -0.2 | -9.1% | 3.7% | -2.9% | -4.9%
CCOc1ccc(CCNC(=O)COC(=O)c2cc([N+](=O)[O-])ccc2N2CCOCC2)cc1OCC | ? | 2.1 | 9.28µM* | -13.0% | ? | 1.3%
C/C(CCC(C)C)=N\NC(=O)COc1ccccc1-c1ccccc1 | -4.7% | -90.0* | -14.1% | -0.6% | 6.9% | -5.3%
Cc1ccc(CN2C(=O)C(CC(C)C)Nc3ncnc(N4CCOCC4)c32)cc1 (centres undefined) | -3.5% | 90.1 | . | . | . | -1.4%
OC1C2(Cc3ccccc3)CN3CCN(C2)CC1(Cc1ccccc1)C3 (centres undefined) | 14.9% | -18.1 | 0.928µM* | 12.7% | ? | -0.8%
O=C(c1ccco1)N1CCN(C(=O)c2cc(-c3ccccn3)nc3ccccc23)CC1 | 0.5% | 52.5 | 182.1% | 35.5µM* | -23.3% | 8.6%
O=C(CCn1c(=O)c2cccn2c2cccnc21)N1CCN(c2ccccc2)CC1 | . | -19.4 | . | 10.1% | . | .
Nc1nc(N)nc(-c2cc([N+](=O)[O-])ccc2O)n1 | -16.8% | 11.4 | 2.08µM* | 5.7% | -16.8% | -7.5%
CNc1cc(Cl)c2nonc2c1[N+](=O)[O-] | ? | -98.9* | ? | 0.447µM* | -10.9% | -33.0%
COc1cc(NC(=O)CC(C)S(=O)(=O)c2ccc3c(c2)CCN3C(C)=O)cc(OC)c1OC (centres undefined) | . | 0.1 | . | -0.9% | . | .
O=C1C(=O)N(Cc2cccs2)c2ccccc21 | 22.3% | 2.5 | -3.1% | 47.1% | 3.0% | -28.3%
S=C1SCN(Cc2cccnc2)CN1Cc1cccnc1 | -74.9% | -95.0* | ? | -0.6% | 1.85µM* | -6.5%
O=C(Nc1c2c(nn1-c1ccc(F)cc1)CSC2)c1ccc(S(=O)(=O)N2CCOCC2)cc1 | 0.6% | . | 7.2% | -2.3% | ? | 2.4%
CN(C)CCN(C(=O)c1ccc2c(c1)OCCO2)c1nc2ccc(Cl)cc2s1 | ? | 33.2 | ? | 6.4% | 46.2% | 0.2%
CC1(C)CC(=O)C(N=Nc2ccc(S(=O)(=O)N3CCOCC3)cc2)=C(O)C1 | 40.4% | -22.7 | 2.1% | 39.8µM* | 8.6% | 1.6%
O=C(CN1C(=O)NC2(CCCc3ccccc32)C1=O)N1CCCCC1 (centres undefined) | 5.4% | 76.3 | 30.0% | 3.5% | 52.6% | 0.3%
CCn1cc(C(=O)NCc2ccc(C)cc2)c(=O)c2cc(S(=O)(=O)N3CCCCCC3)ccc21 | . | -14.3 | . | 6.6% | . | .
COc1ccc(NC(=O)Cn2nnc(C(=O)Nc3ccc(F)c(Cl)c3)c2N)cc1 | 11.9% | -3.8 | 122.4% | 5.8% | -1.3% | -0.2%
N#CCC(=N)N1CCN(c2ccc(F)cc2)CC1 | ? | -31.9 | 0.0% | -14.6% | -28.4% | -1.0%
Cc1cc(C)cc(OCc2cc(=O)n3c4c(sc3n2)CCCC4)c1 | . | -2.0 | . | 2.5% | . | .
O=C(Nc1ccc(Oc2c(F)c(F)c(F)c(F)c2F)cc1)OC1CCN2Cc3ccccc3N=C12 (centres undefined) | 3.16µM* | . | 2.62µM* | 4.5% | ? | -1.1%
CCOc1ccc(NC(=O)NCCN2CCN(c3cc(Cl)ccc3C)CC2)cc1 | . | -24.1 | . | -1.3% | . | .
Cc1ccc(Cn2ccc(NC(=O)c3cc(-c4ccco4)on3)n2)cc1 | . | -33.2 | 18.7% | 0.0% | 10.4µM* | 9.3%
CCOc1ccc(C(=O)Nc2ccc3c(c2)CCCN3S(=O)(=O)c2ccc(C)cc2)cc1 | . | ? | . | 2.5% | . | .
SMILES | HCV inhibitor | HCMV antiviral | Pf growth 96h | Sm TGR inh | Pf growth 48h | SARS PLP yeast
CC(C)c1cc(C(=O)NCc2ccccc2)no1 | . | 68.6 | . | 11.3% | . | .
Cc1cc[n+](C(C)C(=O)c2ccc(-c3ccccc3)cc2)cc1 (centres undefined) | ? | -102.2* | 26.4% | -0.9% | 1.17µM* | -9.0%
c1ccc2c(c1)Cn1c-2nc2ccccc21 | ? | 224.5 | -17.4% | -0.8% | 176.2% | -24.0%
Cc1cccc(C2Nc3cccc4cccc(c34)N2)c1 | -1.5% | 50.4 | 7.4% | 20µM* | 4.65µM* | 1.2%
Cc1ccc(C2=NC(C)(C)N=C2SCC(=O)Nc2ccc(Cl)cc2)cc1 | ? | -25.4 | 4.15µM* | ? | . | -45.9%
CCN(CC(=O)NCc1ccc(Cl)cc1)C(=O)c1cnc(Cl)c(Cl)c1 | -24.7% | -62.6* | 15.3% | -6.9% | 20.7% | 0.1%
CC(NC(=O)COc1ccccc1-c1ccccc1)c1ccccc1 (centres undefined) | -7.9% | -69.1* | ? | 6.0% | ? | -28.2%
O=C(Nc1ccc(N2CCOCC2)cc1)c1csc([C@@H]2C[C@H](O)[C@@H](CO)O2)n1 | . | 25.2 | . | . | . | .
CCn1cc(C(=O)N[C@H](C(=O)NC(C)(C)CO)C(C)C)c(=O)c2cc3c(cc21)OCO3 | -5.3% | 32.8 | 8.28µM* | 5.8% | ? | 0.2%
COc1cc(OC)cc(C(=O)N/N=C/c2ccc(OC)c(COc3ccc(F)cc3)c2)c1 | ? | -33.1 | -18.8% | 0.0% | 20.9% | 0.4%
CC(C)N1CCC(C)(C(=O)Nc2ccc(-n3cccc3)cc2)C1 (centres undefined) | . | -2.7 | . | . | . | .
Cc1cc(NC(=O)C(C)SCC(=O)N(C)Cc2ccccc2F)no1 (centres undefined) | 1.1% | -8.2 | ? | -17.4% | -29.1% | -1.3%
O=C1/C(=C/c2cccnc2)SC(=S)N1N1CCOCC1 | -1.6% | -6.4 | -1.3% | 2.82µM* | ? | -0.7%
Cc1ccc(-c2nc(CN3CCCCC3)cc(CN3CCCCC3)c2O)cc1 | ? | -35.4 | ? | 20µM* | 0.828µM* | -0.9%
O=C(NC(=S)NCc1ccco1)c1ccc(Br)cc1 | 21.9% | -36.6 | 16.7% | 50.1µM* | 30.6% | 5.4%
Cc1nc2cccnc2n1C1CCN(S(C)(=O)=O)CC1 | . | -20.0 | . | -3.3% | . | .
CSc1nc(N(CCO)CCO)c2sc3nc(-c4ccco4)c4c(c3c2n1)CCC4 | 6.31µM* | -6.1 | -0.2% | 2.51µM* | ? | 1.9%
O=C(O)c1cc2c(cc1Cl)N1CCCCCC1=NS2(=O)=O | 17.2% | 28.3 | 44.1% | -0.7% | 15.6% | 0.3%
Cc1nc2c(OCc3ccccc3)cccn2c1N(C)C(=O)C1CCCCC1 | . | 1.7 | . | . | . | .
O=C(C1=C(O)C(=O)N(Cc2ccco2)C1c1cccnc1)c1cc2ccccc2o1 (centres undefined) | -7.0% | 0.5 | -10.7% | 25.1µM* | 7.1% | 16.0%
